# This is a sample that favours compounds with a hit; in the whole collection about 31% have one here.
# CYP2C19 activ = activators of human cytochrome P450 2C19. P33261. recombinant CYP2C19, luciferin-H EGE luminescence; hits give high values; 0 = fully inhibited enzyme, 1 = untreated enzyme. activation factor at 5 µM. 96,000 tested, under 10 active. AID 1025;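 active = activation factor of at least 2 at 5 µM in the primary screen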;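 also: 0 = wells with 2.5 mM tranylcypromine and 1 = vehicle-only wells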
# PLAP act = human PLAP activation. P05187. 96,000 compounds, 1.2% hits. purified PLAP enzyme, luminescent substrate read-out; hits give high values. activation fold at 20 µM; in the data active = activation fold above about 2
# CYP2C9 inh = inhibitors of human CYP2C9. P11712. CYP2C9 Supersomes, luciferin-H conversion, luminescence. inhibition, % at 5 µM. 96,000 compounds, 20% hits;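 active = blocking of liver enzyme CYP2C9 beyond about 50% at 5 µM, limit read from the data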
# Target sequence (P11712 whole entry, looked up): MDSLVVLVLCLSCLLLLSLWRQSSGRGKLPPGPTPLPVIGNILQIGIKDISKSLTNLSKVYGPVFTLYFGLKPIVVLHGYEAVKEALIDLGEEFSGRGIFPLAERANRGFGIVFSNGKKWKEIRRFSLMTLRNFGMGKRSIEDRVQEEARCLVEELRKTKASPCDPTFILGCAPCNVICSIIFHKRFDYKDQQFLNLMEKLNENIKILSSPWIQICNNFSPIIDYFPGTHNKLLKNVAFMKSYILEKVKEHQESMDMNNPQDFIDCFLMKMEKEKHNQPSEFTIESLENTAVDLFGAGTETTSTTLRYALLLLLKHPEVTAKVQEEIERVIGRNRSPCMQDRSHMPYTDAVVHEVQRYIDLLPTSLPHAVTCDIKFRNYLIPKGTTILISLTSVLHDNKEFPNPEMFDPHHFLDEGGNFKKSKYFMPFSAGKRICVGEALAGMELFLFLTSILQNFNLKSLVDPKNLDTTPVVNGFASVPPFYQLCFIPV
# CYP2C19 inhib = human CYP2C19 inhibition; P33261; CYP2C19 Supersomes, luciferin-H EGE luminescence, 30 min; inhibition, % at 5 µM; 96,000 compounds, 21% hits; AID 778;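 active = CYP2C19 inhibition above a set limit at 5 µM in the primary screen, cut at about 50% in these data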;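 also: plate controls were negative control wells for no effect and 2.5 mM tranylcypromine positive control for full effect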
# CYP2C9 act = activators of human CYP2C9; activation factor at 5 µM; 96,000 compounds, 1.4% hits; AID 1024; recombinant CYP2C9, luciferin-H conversion, luminescence; hits give high values; factor 1 = untreated enzyme, 0 = blocked;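 active = activation factor of 2 or more for CYP2C9 at a 5 µM dose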;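 also: 0 = sulfaphenazole-blocked wells and 1 = vehicle-only wells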
# The depositor's hits bear a star.
SMILES,CYP2C19 activ,PLAP act,CYP2C9 inh,CYP2C19 inhib,CYP2C9 act
CCOC(=O)N1CCN(CC(O)COC2CC(C)CC(C)(C)C2)CC1 (configuration not stated),1,1.4,6.5,-4.5,0.9
O=C(Nc1ccncc1)c1cccc(F)c1,0.4,0.8,23.4,56.2*,0.8
C=C(C)COc1ccc(-c2[nH]ncc2-c2ccccc2OC)c(O)c1,0.3,2.5*,89.3*,74.7*,0.1
COc1cc(OC)cc(C(=O)NC(=S)Nc2ccc3c4c(cccc24)CC3)c1,1.1,1,6.0,-9.9,0.9
COC(=O)c1cc(OC)c(OC)cc1NC(=O)c1cc(-c2ccccc2)nc2ccccc12,1.1,0.9,4.8,-7.4,1
COc1ccc(CNC(=O)C(c2ccc(C)cc2)N(Cc2cccs2)C(=O)c2ccc3c(c2)OCCO3)cc1 (configuration not stated),0.3,1.1,49.4,66.1*,0.5
O=C(c1ccc(Br)o1)N(Cc1ccccc1)c1ccccn1,0.3,0.9,21.6,71.7*,0.8
CCCCSc1nc(C)cc(C)c1S(=O)(=O)c1ccccc1C,0.3,0.8,39.2,74.6*,0.6
O=c1oc2ccccc2c(Nc2cccc3ccccc23)c1[N+](=O)[O-],0.1,1,62.2*,90.9*,0.4
CCOC(=O)Cn1c(S(=O)(=O)Cc2ccc(Cl)cc2)nc(-c2ccccc2)c1-c1ccccc1,0.5,1.2,50.0*,47.5,0.5
CCOc1ccc(C2c3c(oc4cc(C)c(C)cc4c3=O)C(=O)N2CCCN(C)C)cc1OC (configuration not stated),0.9,1.1,56.3*,11.1,0.4
COc1ccc(C(=O)Nc2cccc(-c3nc4ncccc4o3)c2C)cc1,0.9,0.9,64.5*,13.0,0.4
COc1cc(S(=O)(=O)N2CCOCC2)ccc1F,0.7,1,-63.2,33.1,1.6
Cc1ccc(SCc2cc(=O)n3[nH]c(C)nc3n2)cc1,1.2,1.1,56.0*,-20.7,0.4
CSc1cccc(NC(=O)CN(C)S(=O)(=O)c2ccccc2)c1,0.1,0.7,19.8,86.1*,0.8
Cc1ccc(C=C2C(=O)c3ccccc3C2=O)s1,0.9,0.9,48.0,13.0,0.5
CC1(C)CC(=O)C(C2(O)C(=O)N(Cc3ccccc3)c3ccccc32)CO1 (configuration not stated),0.4,1,34.7,62.6*,0.7
COc1ccc(N2C(=O)C3C4C=CC(C5CC45)C3C2=O)c([N+](=O)[O-])c1 (configuration not stated),0.6,1.1,-102.2,37.5,2*
Cc1ccc(C2CC(c3ccco3)n3ncnc3N2)cc1 (configuration not stated),0.1,1.3,33.9,91.0*,0.7
NCCc1nnc(SCc2c(F)cccc2Cl)o1,0.4,0.9,53.4*,61.6*,0.5
Cc1cc2ccccc2c(=O)n1CC(=O)N(C)c1ccc(F)cc1,0.4,1.4,33.5,60.3*,0.7
Cc1cccc(-n2c(CCN3C(=O)c4ccccc4C3=O)nc3ccccc3c2=O)n1,0.9,1.2,9.5,11.6,0.9
CCOC(=O)C(C)N1N=C(/C=C/c2ccc(OC)cc2)CCC1=O (configuration not stated),0.8,1.3,32.0,19.2,0.7
Fc1cccc(Cl)c1-c1nnc2ccc(N3CCOCC3)nn12,0.6,1,49.3,42.3,0.5
COc1cccc(N2CC(C)Cn3c2nc2c3c(=O)n(CCN3CCOCC3)c(=O)n2C)c1 (configuration not stated),1.1,1.5,-0.7,-6.8,1
SMILES,CYP2C19 activ,PLAP act,CYP2C9 inh,CYP2C19 inhib,CYP2C9 act
COC(=O)c1cccc(N(C(=O)CNC(=O)c2ccco2)C(C(=O)NC2CCCC2)c2ccco2)c1 (configuration not stated),0.7,1.5,64.4*,25.2,0.4
CCn1c(SCC(=O)c2ccccc2)nnc1-c1cccs1,0.3,0.9,16.1,68.8*,0.8
CC(C)CCNC(=O)C(c1ccco1)N(Cc1cccs1)C(=O)Cn1nnc2ccccc21 (configuration not stated),0.3,0.9,59.0*,73.2*,0.4
COc1ccc(-c2oc(NC(C)=O)c(C#N)c2-c2ccc(OC)cc2)cc1,0.4,1.5,72.2*,57.4*,0.3
Cc1ccc(C)c(NS(=O)(=O)c2cc(C(=O)NCc3ccco3)ccc2C)c1,0.4,1.2,82.9*,60.5*,0.2
O=C1c2ccccc2NC(c2cccc(Cl)c2)N1N=C1CCCCCC1 (configuration not stated),0.7,0.9,7.4,29.0,0.9
CCOC(=O)c1cc2ccc(OC(=O)c3ccco3)cc2oc1=O,1.1,0.9,-0.4,-6.4,1
Cc1ccc(S(=O)(=O)N2CCCCC2)cc1C(=O)Nc1ncn[nH]1,1,1.1,-97.4,-2.1,2*
O=C(c1ccc2snnc2c1)N1CCCC1,0.7,0.8,9.6,27.6,0.9
COc1ccc(-c2cc(C(=O)N/N=C/c3ccc(OC)c(COCC(F)(F)C(F)F)c3)c3ccccc3n2)c(OC)c1,0.2,1.3,87.8*,79.2*,0.1
CC1CCN(C(=O)CCc2nc3cc(S(=O)(=O)N(C)C)ccc3n2C)CC1,0.9,1,10.6,9.9,0.9
c1ccc2c(c1)ccc1nnc(SCc3ccc4c(c3)OCO4)n12,0.5,0.9,35.8,47.9,0.6
O=C(O)c1ccc(Cl)c(NC(=O)C2CCCN2S(=O)(=O)c2cccc3nsnc23)c1 (configuration not stated),1.2,1.1,-4.2,-19.3,1
CCc1c(O)nc(SCC(=O)Nc2ccccc2C)[nH]c1=O,1.2,0.9,1.4,-18.8,1
CC1CCN(C(=O)CNC(=O)Cn2ccc3ccccc3c2=O)CC1,1.2,1.1,-26.1,-18.5,1.3
CC1=C(C(=O)OCc2ccc3c(c2)OCO3)C(c2ccccc2OCc2ccccc2)NC(=O)N1 (configuration not stated),0.7,1.5,99.0*,29.8,0
CN1CCN(Cc2ccc(OCc3ccccc3)cc2)CC1,1.1,1.4,-17.6,-7.6,1.2
CCOc1ccc(C(=O)Nc2nnn(CC)n2)cc1,0.8,1,14.0,16.7,0.9
O=C(O)Cn1c2c(c3ccccc31)CCCC2,1,1.3,11.3,3.4,0.9
O=C(Nc1ccncc1)c1cncc(Br)c1,0.1,0.9,29.9,86.6*,0.7
COC(C(=O)Nc1ccc(F)cc1F)c1ccccc1 (configuration not stated),0.8,0.8,-1.5,20.6,1
O=C(C1CCN(S(=O)(=O)c2ccc(F)cc2)CC1)N1CC=C(c2ccccc2)CC1,0.8,1.3,18.5,18.2,0.8
COc1ccccc1C1Nc2cccc3cccc(c23)N1,0.3,0.8,44.6,70.5*,0.6
Cc1ccc2[nH]c(=O)c(CN(Cc3nnnn3C3CCCC3)C3CCCCC3)cc2c1,0.9,1,10.4,9.8,0.9
CCOC(=O)C1=C(C)Nc2nc(SC)nn2C1c1ccc(C(=O)OC)cc1 (configuration not stated),0.8,0.8,17.7,19.1,0.8
O=C(O)c1cccc(NC(=S)NC(=O)C(c2ccccc2)c2ccccc2)c1,1,1.2,81.6*,-3.7,0.2
Cc1ccc(OCCC(=O)Nc2c(C)n(C)n(-c3ccccc3)c2=O)cc1,1.1,1.3,-11.2,-10.6,1.1

# Compound activity (PubChem)
